The full list was thinned out, with hits kept by preference.
Pf Dd2 inh: Plasmodium falciparum Dd2 growth inhibition; P. falciparum Dd2 growth, SYBR Green, 72 h; Potency, µM (series often up to 28.9 µM), inactives show at the highest dose activity, negative = inhibition, hits mostly inhibitors; 120,000 tested, 4.3% active; AID 1347417; active = well fitted inhibition curve with a large enough effect;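 note: plate controls were DMSO vehicle for no effect and reference drug for full effect; nearly all actives have a fitted effect of over 65% in size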
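Readout: SYBR Green fluorescence, 485 nm excitation, 535 nm emission, after ~16 h lysis at 37C. Before that, Dd2-infected red cells (2.5% hematocrit) grew 72 h with compound, 29 uM top final concentration.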
* hit, by the source's call; i = inactive; [ ] = remark or other dose. Potency is the fitted concentration of half-maximal effect.

SMILES	Pf Dd2 inh
O=C(Cc1ccc(N(Cc2ccc(F)cc2)C(=O)c2ccco2)cc1)N1CCOCC1	i
Cc1noc(/C=C/c2cccs2)c1S(=O)(=O)N1CCC(C(=O)NCc2ccc(Cl)cc2)CC1	i
CC(C)c1nc(-c2ccc(OC3CCNC3)cc2)no1 (stereo not given)	i[5.79 µM]
CCN1CCCC2(Cc3ccccc3CN(C(=O)CCNC(C)=O)C2)C1 (stereo not given)	11.0%
O=C1NCCC[C@@H]1NC(=O)[C@H]1CN(C(=O)NC2CCCCC2)CCN1C(=O)c1cncnc1	12.1%
O=C(Nc1ccc2c(c1)OCO2)C1CCCN(c2cnn(Cc3ccccc3)c(=O)c2)C1 (stereo not given)	10µM*
CCCN1CCCC2(Cc3ccccc3CN(C(=O)C3CCN(C)CC3)C2)C1 (stereo not given)	-17.8%
COc1cc2c(cc1Oc1ccccc1)NC(=O)C21CCN(c2ncc(F)cn2)CC1	4.47µM*
COc1ccccc1N1CCN([C@@H]2[C@H](O)[C@H](CO)O[C@@H]2CNC(=O)c2ccccc2)CC1	13.2%
COc1cccc(Cn2c(Cc3c[nH]c4ccccc34)n[nH]c2=O)c1	-7.9%
COC1CCOC2(CCN(S(=O)(=O)c3ccccc3)CC2)C1 (stereo not given)	24.1%
CC(C)CC(=O)NC[C@@H]1C[C@H](F)CN1C(=O)c1cn(CCN)nn1	-14.5%
O=c1ccc2cc(S(=O)(=O)N3CCC4(CCCNC4)C3)ccc2o1 (stereo not given)	-13.4%
CCOc1ccc(CN2CCN(C3CCN(C(C)C)CC3)CC2CCO)cc1 (stereo not given)	-4.6%
CCCS(=O)(=O)N1CCC(Oc2ccccc2-c2nc(C3CC3)no2)C1 (stereo not given)	-14.6%
O=C(Cc1c[nH]c2ncc(-c3ccccc3)cc12)NCc1cnccn1	i
COc1ccc(C(=O)N2CCC3(C2)C(=NC2CCCCC2)NC(=O)N3c2cccc(OC)c2)cc1 (stereo not given)	32.3%
CCOc1ccc(-c2nnc(SCC(=O)NCCc3ccc(OC)c(OC)c3)nc2-c2ccc(OCC)cc2)cc1	-25.8%
c1ccc(-c2ccc3ncc(Nc4ncccn4)n3n2)cc1	i
COC(=O)Cc1c(C)c2ccc3c(c2oc1=O)CN(Cc1ccc(Cl)cc1)CO3	7.08µM*
Cc1n[nH]c(C)c1CCC(=O)NC1CCCc2c1[nH]c1c(Cl)cccc21 (stereo not given)	-13.1%
CCOC(=O)Cc1csc(NC(=O)C[C@H]2NC(=O)c3ccccc3NC2=O)n1	0.9%
O=S(=O)(c1cccc(Cl)c1)n1c(/C=C/c2ccccc2Cl)nc2ccccc21	i
COc1ccc(NC(=O)Nc2ccc(C)n(CC(=O)NCC(C)C)c2=O)cc1	2.5%
COc1ccccc1NC(=O)c1cc2ccc3cccnc3c2[nH]1	i
SMILES	Pf Dd2 inh
COCCNC(=O)c1nc(-c2cccc(C(F)(F)F)c2)c2ccccn12	i
COc1cccc(CNC(=O)[C@@H]2C[C@@H](O)CN2C2CCN(C(=O)c3ccnn3C)CC2)c1	i
Cc1ccc(C(C)C)c(OCC(=O)Nc2cccc(-c3nc4ncccc4o3)c2)c1	-13.6%
COc1cc2c(cc1Oc1ccccc1)NC(=O)C21CCN(Cc2ccccn2)CC1	-11.5%[44.1 µM]
CNC(=O)[C@@H]1C[C@@H](n2cc(CNC(=O)Nc3cccc(Cl)c3)nn2)CN1	-9.3%
Cc1ccccc1CSCc1ccc(C(=O)NCCc2ccccc2)o1	19.9%
O=C1c2cnc(-c3ccc(Oc4ccccc4)cc3)nc2OCCN1CC1CC1	2.82µM*
CCN(CCCNC(=O)c1cc2c(=O)n(CC)c3ccccc3c2s1)c1ccccc1	-1.1%
CCOc1ccc(NC(=O)C2CCN(S(=O)(=O)c3c(C)noc3/C=C/c3c(C)cc(C)cc3C)CC2)cc1	63.4%
CC(C)(C)c1ccc(NC(=O)OC[C@H]2C[C@@H]3CCN2C[C@@H]3c2cc(C3CCCC3)nc(-c3ccncc3)n2)cc1	1µM*
COc1ccc(NC(=O)N(C)Cc2cccc(C(F)(F)F)c2)cc1	-12.1%[44.1 µM]
COc1cc(CNC(=O)C2Cn3cccc3C(=O)N2CC(C)C)cc(OC)c1 (stereo not given)	-20.6%
Nc1c(C(=O)Nc2ccc(Cl)c(C(F)(F)F)c2)sc2nc3c(cc12)N1CCC3CC1	2.82µM*
O=C(NCCc1ccco1)C1CC(=O)N(c2n[nH]c3cccc(F)c23)C1 (stereo not given)	i
CN(Cc1cccnc1)Cc1cccn1C	-17.8%[44.1 µM]
COc1cccc(CNC(=O)c2cc3c(=O)[nH]c(C)cn3n2)c1	i
C=CCCC(CN1CCCC1)Oc1ccc(C(=O)N2CCOCC2)cn1 (stereo not given)	6.31µM*
Cn1cccc1CN1CCn2c(nn(-c3ccc(Cl)cc3)c2=O)C1	-20.4%
COc1ccccc1CNc1nc2ccccc2c2nc(-c3cccnc3)nn12	-23.5%
CC(C)CNC(=O)N1CCC2(CC1)CC(N(C)Cc1ccccc1)CCO2 (stereo not given)	16.4%
COc1cc2c(cc1CCc1ccccc1)N(C(=O)c1ccn(C)n1)CC21CCN(C(C)=O)CC1	10µM*
O=C(NCCCc1nc2ccccc2n1Cc1ccccc1)C1CCCCC1	-5.6%
CCOc1ccc(-c2ccc(NS(=O)(=O)c3cc(C)ccc3OC)cc2)nn1	10µM*
COc1cccc(C(O)c2nc(C(=O)NC3CCN(C)CC3)c(C)o2)c1 (stereo not given)	i
COc1ccc2cnn(CC(=O)NC3CCCc4c3[nH]c3ccccc43)c(=O)c2c1OC (stereo not given)	i
SMILES	Pf Dd2 inh
CNC(=O)[C@@H]1C[C@@H](Nc2ncnc(Oc3cccnc3C)c2C)CN1C	4.5%
O=S(=O)(c1cccc(Cl)c1)N1CCC(n2cnnc2C2CC2)CC1	-15.8%
CCCCc1nc2cc(C(=O)N3CC(Oc4ccccc4OC)C3)ccc2o1	-15.8%
CN(CCc1ccccn1)C(=O)C1CCN(C(=O)N2CC3CC(C2)[C@H]2CCCC(=O)N2C3)CC1 (stereo not given in full)	-20.7%
O=c1[nH]c(N2CCOCC2)nc2c1CCN(Cc1ccc(Cl)cc1)CC2	-9.5%[5.79 µM]
Cc1ncsc1CCC(=O)NCc1cc2n(n1)CCN(C(=O)N(C)C)C2	9.2%
Cc1ccc(C(=O)N2CCc3sc(C(=O)NC(C)c4ccccc4)cc3C2)cc1 (stereo not given)	7.08µM*
COc1ccccc1-c1ccc2ncc(Nc3ccc(CCO)cc3)n2n1	i
c1cnc(N2CCC3(CCCN3Cc3ccc(-c4ccn[nH]4)s3)CC2)nc1	-11.7%
Cc1cccc(NC(=O)C2CCN(S(=O)(=O)c3c(C)noc3/C=C/c3ccco3)CC2)c1C	-13.4%
COc1ccccc1C(=O)Nc1ccc([C@H]2OCC(=O)N(Cc3ccccc3)[C@@H]2CO)cc1	-8.8%
COc1ccc(CNC(=O)COc2ccc(NC(=O)C3CC3)cn2)cc1	-9.0%
O=C(NCc1cccs1)c1nc(-c2cccnc2)c2ccccn12	-7.2%
CCc1ccc(NC(=O)C2CCN(S(=O)(=O)c3c(C)noc3/C=C/c3cccs3)CC2)cc1	12.6µM*
COc1ccc(C(=O)N2CCCC3(C2)C(=NC2CCCCC2)NC(=O)N3c2cccc(OC)c2)cc1 (stereo not given)	8.4%
